M1 ag = M1 muscarinic receptor agonism; B-score at 10 µM; 3% of 64,000 active; AID 626; CHO-M1 cells, Fluo-4 calcium fluorescence, agonist mode; stronger effect = higher value;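 active means fluorescence rise, raw or as B-score row- and column-corrected plate score, outside the 99.7% band of its plate's samples, either direction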
FXIa inh mix = factor XIa (human) inhibition, mixture screen | P03951 | purified FXIa, fluorogenic substrate, pooled mixtures | inhibition, % at 5 µM | 0.19% of 62,000 active;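 further: each value is inhibition by a whole ten-compound pool holding the compound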
JNK3 inh = blocks human JNK3 kinase activity; AID 746; 0.61% of 60,000 active; purified JNK3 kinase activity, HTS; P53779; inhibition, % at 8 µM; in the data active means inhibition above about 17%
FXIIa mix inh = blocks human factor XIIa in pooled compound mixtures; P00748; inhibition, % at 5 µM; 0.2% of 62,000 active; AID 684; purified FXIIa, fluorogenic substrate
HER2 expr 66K = inhibitors of human Her2 kinase expression; P04626; SKBR-3 HER2 protein level, AlphaScreen, 18-24 h; stronger effect = lower value; HER2 level % of control, % at 10 µM; 0.69% of 65,000 active; AID 645;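 active means HER2 level under 5% of the carrier-only control; inconclusive means no clear call, values can overlap the other calls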
M1 antagonist = M1 muscarinic receptor (rat) antagonism | P08482 | CHO-M1 cells, Fluo-4 calcium, ACh EC80 antagonist mode; stronger effect = lower value | B-score at 10 µM | 3.4% of 64,000 active;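 active means calcium fluorescence response, raw or row-and-column corrected B-score, differing from the plate sample mean either way at a set confidence level, mostly lower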
M1 ag confirm = rat M1 muscarinic agonism, confirmation. shares compounds with M1 ag. CHO-M1 cells, Fluo-4 calcium fluorescence, agonist mode; actives lie on both sides. fluorescence change (max-min) at 10 µM. 19% of 1,700 active;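 active means fluorescence change differs from the solvent-only DMSO control mean at a set confidence level in both duplicate runs; inconclusive means differs from solvent-only control mean in just one of two runs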;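 further: an EC20 dose of acetylcholine follows compound addition during the same imaging run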
M4 agonist ctr = counter-screen for M1 agonists: activity at rat M4 receptor; shares compounds with M1 ag; CHO M4/Gqi5 cells, Fluo-4 calcium fluorescence, agonist mode; actives lie on both sides; fluorescence change (max-min) at 10 µM; 9% of 1,700 active; AID 1741;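 active means fluorescence change differing from the plate's solvent-only control wells at 99.7% confidence in both duplicates, whether higher or lower; inconclusive means differs from solvent controls in only one of two duplicates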
Target sequence (P08485 whole entry, looked up): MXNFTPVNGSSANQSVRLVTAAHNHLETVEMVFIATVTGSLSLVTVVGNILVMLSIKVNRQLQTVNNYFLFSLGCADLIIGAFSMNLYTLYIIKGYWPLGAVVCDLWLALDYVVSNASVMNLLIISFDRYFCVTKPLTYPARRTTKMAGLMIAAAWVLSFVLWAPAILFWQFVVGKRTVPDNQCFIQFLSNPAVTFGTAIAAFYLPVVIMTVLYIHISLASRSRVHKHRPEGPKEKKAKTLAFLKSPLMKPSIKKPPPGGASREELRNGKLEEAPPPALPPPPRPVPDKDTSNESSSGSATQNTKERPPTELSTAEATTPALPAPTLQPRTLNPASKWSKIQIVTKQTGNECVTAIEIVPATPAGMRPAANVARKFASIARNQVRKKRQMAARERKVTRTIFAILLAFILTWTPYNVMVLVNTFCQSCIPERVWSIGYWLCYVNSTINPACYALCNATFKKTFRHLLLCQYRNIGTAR
A number is an active result. A selection: hits, their analogues and other compounds. The true share with any hit is near 6.9%. Unless noted, no stated cut-off is given here; in the data, active means inhibition above about 20% (passing the limit was not always enough); inactive means the rest.

How did CCOC(=O)/C(C#N)=C1\Nc2ccccc2N=C1N(CC(C)C)CC(C)C do in these assays?
M1 ag: 8.1; FXIa inh mix: inactive; JNK3 inh: inactive; FXIIa mix inh: inactive; HER2 expr 66K: inactive; M1 antagonist: inactive; M1 ag confirm: inconclusive; M4 agonist ctr: inactive

How did COc1cccc(NC(=O)c2cccs2)c1 do in these assays?
M1 ag: 2.4; FXIa inh mix: inactive; JNK3 inh: inactive; FXIIa mix inh: inactive; HER2 expr 66K: inactive; M1 antagonist: inactive; M1 ag confirm: inconclusive; M4 agonist ctr: inconclusive

How did CCOC(=O)c1sc(N(Cc2ccccc2)C(=O)CSc2nnc(C3CC3)n2N)nc1C do in these assays?
M1 ag: inactive; HER2 expr 66K: inactive; M1 antagonist: inactive

How did CCN1C(=O)c2cccc3c(S(=O)(=O)Nc4ccccn4)ccc1c23 do in these assays?
M1 ag: inactive; FXIa inh mix: inactive; JNK3 inh: inactive; FXIIa mix inh: inactive; HER2 expr 66K: inactive; M1 antagonist: inactive

Results for Cc1cc(C)c(S(=O)(=O)Nc2ccc[nH]c2=O)c(C)c1 ?
M1 ag: inactive; FXIa inh mix: inactive; JNK3 inh: inactive; FXIIa mix inh: inactive; HER2 expr 66K: inactive; M1 antagonist: inactive

What do the screens show for `Cc1c(NC(=O)c2cccc(F)c2)c(=O)n(-c2ccccc2)n1C`?
M1 ag: 8.89; FXIa inh mix: inactive; JNK3 inh: inactive; FXIIa mix inh: inactive; HER2 expr 66K: -25.7; M1 antagonist: -6.54; M1 ag confirm: inactive; M4 agonist ctr: inconclusive

How did CCOc1ccc2noc3c2c1C(=O)c1ccccc1-3 do in these assays?
M1 ag: 397; FXIa inh mix: inactive; JNK3 inh: inactive; FXIIa mix inh: inactive; HER2 expr 66K: inactive; M1 antagonist: -9.6; M1 ag confirm: 3216; M4 agonist ctr: 2874

What do the screens show for `CCOc1ccc(C2C=C(c3ccc(F)cc3)Nc3ncnn32)cc1` (stereo not given)?
M1 ag: 25.2; FXIa inh mix: inactive; JNK3 inh: inactive; FXIIa mix inh: inactive; HER2 expr 66K: inactive; M1 antagonist: inactive; M1 ag confirm: 146; M4 agonist ctr: inactive

How did CCn1c(SCC(=O)c2cc(C)n(-c3ccc(C(=O)OC)cc3)c2C)nnc1-c1cccnc1 do in these assays?
M1 ag: 3.9; FXIa inh mix: inactive; JNK3 inh: inactive; FXIIa mix inh: inactive; HER2 expr 66K: inactive; M1 antagonist: inactive; M1 ag confirm: -20; M4 agonist ctr: inconclusive

Results for Brc1ccc(-c2nnc3n2-c2ccccc2CC3)cc1 ?
M1 ag: inactive; FXIa inh mix: inactive; JNK3 inh: inactive; FXIIa mix inh: inactive; HER2 expr 66K: inactive; M1 antagonist: inactive

How did Cc1nc2ccccc2c(=O)n1/N=C/c1cn(-c2ccccc2)nc1-c1cccs1 do in these assays?
M1 ag: 3.5; FXIa inh mix: inactive; JNK3 inh: inactive; FXIIa mix inh: inactive; HER2 expr 66K: inactive; M1 antagonist: inactive; M1 ag confirm: inconclusive; M4 agonist ctr: inactive

Results for CCCN(CCC)C(=O)COc1cc(=O)n(CC)c2ccccc12 ?
M1 ag: inactive; FXIa inh mix: inactive; JNK3 inh: inactive; FXIIa mix inh: inactive; HER2 expr 66K: inactive; M1 antagonist: inactive

How did COc1ccc(-c2ccc(-c3noc(-c4ccccc4)n3)c(OC)n2)cc1 do in these assays?
M1 ag: -2.9; FXIa inh mix: inactive; JNK3 inh: inactive; FXIIa mix inh: inactive; HER2 expr 66K: inactive; M1 antagonist: inactive; M1 ag confirm: inactive; M4 agonist ctr: inactive

Results for CCOC(=O)C1CCN(c2c(N3CCCC(C(=O)OCC)C3)c(=O)c2=O)CC1 (stereo not given) ?
M1 ag: 26.6; FXIa inh mix: inactive; JNK3 inh: inactive; FXIIa mix inh: inactive; HER2 expr 66K: inactive; M1 antagonist: inactive; M1 ag confirm: inactive; M4 agonist ctr: inconclusive

How did COc1ccc(C(=O)N2CCc3cc(OC)c(OC)cc3C2)cc1OC do in these assays?
M1 ag: inactive; FXIa inh mix: inactive; JNK3 inh: inactive; FXIIa mix inh: inactive; HER2 expr 66K: inactive; M1 antagonist: inactive

Results for O=C(O)c1ccc(COc2c(F)c(F)c(F)c(F)c2F)o1 ?
M1 ag: inactive; FXIa inh mix: inactive; JNK3 inh: inactive; FXIIa mix inh: inactive; HER2 expr 66K: inactive; M1 antagonist: inactive

Results for COc1ccc(C2N3CC4(C)CN2CC(C)(C3)C4)cc1OC (stereo not given) ?
M1 ag: -3.1; FXIa inh mix: inactive; FXIIa mix inh: inactive; HER2 expr 66K: inactive; M1 antagonist: inactive; M1 ag confirm: inactive; M4 agonist ctr: -64.8

Results for COc1cccc(-c2nc(CS(=O)CC(=O)NCc3ccccc3)c(C)o2)c1 (stereo not given) ?
M1 ag: inactive; FXIa inh mix: inactive; JNK3 inh: inactive; FXIIa mix inh: inactive; HER2 expr 66K: inactive; M1 antagonist: inactive

What do the screens show for `CC1CCc2sc3c(c2C1)c1ncnn1c(=O)n3CC(=O)c1ccc(Br)cc1` (stereo not given)?
M1 ag: inactive; FXIa inh mix: inactive; JNK3 inh: inactive; FXIIa mix inh: inactive; M1 antagonist: inactive

Results for COC(=O)c1ccc2c(c1)N(Cc1ccccc1F)C(=O)c1ccccc1S2=O (stereo not given) ?
M1 ag: 4.89; FXIa inh mix: inactive; JNK3 inh: inactive; FXIIa mix inh: inactive; HER2 expr 66K: inactive; M1 antagonist: inactive; M1 ag confirm: inconclusive; M4 agonist ctr: inactive

Results for O=C1COc2ccc(C(=O)CSc3nnc(Cc4cccs4)n3-c3ccccc3)cc2N1 ?
M1 ag: 5.2; FXIa inh mix: inactive; FXIIa mix inh: inactive; HER2 expr 66K: inactive; M1 antagonist: inactive; M1 ag confirm: inactive; M4 agonist ctr: inactive

How did CCOc1ccc(CCNS(=O)(=O)c2cnc[nH]2)cc1OCC do in these assays?
M1 ag: inactive; FXIa inh mix: inactive; JNK3 inh: inactive; FXIIa mix inh: inactive; HER2 expr 66K: inactive; M1 antagonist: inactive

How did O=C(c1cc2c(ccc3ccccc32)oc1=O)N1CCN(CCO)CC1 do in these assays?
M1 ag: inactive; FXIa inh mix: inactive; JNK3 inh: inactive; FXIIa mix inh: inactive; HER2 expr 66K: inactive; M1 antagonist: inactive

What do the screens show for `O=C(c1ccco1)N1CCN(S(=O)(=O)c2ccc(F)cc2)CC1`?
M1 ag: inactive; FXIa inh mix: inactive; JNK3 inh: inactive; FXIIa mix inh: inactive; HER2 expr 66K: inactive; M1 antagonist: inactive

How did C(=N\n1cnnc1)/c1ccc2c(c1)OCO2 do in these assays?
M1 ag: inactive; FXIa inh mix: inactive; JNK3 inh: inactive; FXIIa mix inh: inactive; HER2 expr 66K: inactive; M1 antagonist: inactive

Results for CCn1c(=O)cc(OCC(=O)Nc2ccccc2C#N)c2ccccc21 ?
M1 ag: 2.23; FXIa inh mix: inactive; JNK3 inh: inactive; FXIIa mix inh: inactive; HER2 expr 66K: inactive; M1 antagonist: inactive; M1 ag confirm: inconclusive; M4 agonist ctr: inactive

Results for Oc1ccccc1C1Nc2cccc3cccc(c23)N1 ?
M1 ag: 2.72; FXIa inh mix: inactive; JNK3 inh: inactive; FXIIa mix inh: inactive; HER2 expr 66K: inactive; M1 antagonist: inactive; M1 ag confirm: inconclusive; M4 agonist ctr: inactive
